# Bioassay records (PubChem BioAssay)
# Mdm2-MdmX inh: inhibitors of human Mdm2-MdmX association, primary screen, cell-based, luminescence, split luciferase, SaOS-2, uHTS. actives 3% (n = 330,000). Protein Mdm4 (Homo sapiens) + E3 ubiquitin-protein ligase Mdm2 (Homo sapiens), …. AID 485346, 2010. inhibition, % at 8 µM. SaOS-2 split-luciferase Mdm2/MdmX complementation;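 active = inhibition of at least 50% at 8 µM in the primary screen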
# TIM10 inh: growth inhibitors of isogenic TIM10 control yeast, primary screen, counter-screen for tim10-1 yeast inhibitor project, luminescence, uHTS | actives 1.4% (n = 330,000) | S. cerevisiae TIM10 strain growth, BacTiter-Glo luminescence, 24 h | inhibition, % at 10 µM | AID 463195, 2010;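 active = inhibition of 40% or more at the single tested concentration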;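 also: wild-type TIM10 isogenic control strain grown at permissive 25 °C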
# tim10-1 inh: growth inhibitors of tim10-1 mutant yeast, primary screen, luminescence, uHTS; S. cerevisiae tim10-1 ts strain growth, BacTiter-Glo, 24 h; inhibition, % at 20 µM; actives 2.2% (n = 330,000);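 active = inhibition of at least 40%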;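 also: mutant grown at 25 °C; 0% = DMSO wells with yeast and 100% = wells holding no yeast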
# tim23-1 inh: growth inhibitors of tim23-1 mutant yeast, primary screen, luminescence, uHTS; inhibition, % at 20 µM; actives 1.3% (n = 330,000); S. cerevisiae tim23-1 growth, BacTiter-Glo luminescence, 24 h;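 active = growth inhibition of the mutant yeast at or above 50%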;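 also: temperature-sensitive mutant grown at 25 °C; plate controls were DMSO-treated mutant yeast for no effect and medium wells lacking yeast for full effect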
# MPTP inh: mitochondrial permeability transition pore inhibitors, primary screen, biochemical, isolated mouse mitochondria, absorbance; actives 1.4% (n = 360,000); AID 602449, 2012; inhibition, % at 10 µM; Ca2+ swelling absorbance, 30 min;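 active = inhibition of 50% or more, scaled per plate between neutral and stimulator controls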;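 also: 0% = DMSO wells given calcium and 100% = 1 mM EGTA wells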
# Mdm2 MdmX conf: Mdm2-MdmX complex disruptors, retested hits, confirmation, luminescence, single concentration. actives 55% (n = 10,000). shares compounds with Mdm2-MdmX inh. Mdm2-MdmX binding, luminescent assay. inhibition, % at 8 µM; in the data active = inhibition above about 40%
# FLuc counter: full-length luciferase signal inhibition, confirmation, counter-screen for Mdm2/MdmX interaction inhibitor project, cell-based, single concentration, SaOS-2; shares compounds with Mdm2-MdmX inh; SaOS-2 full-length luciferase counterscreen, luminescence; inhibition, % at 8 µM; actives 77% (n = 6,200);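 active = mean inhibition at 8 µM reaching about 37%, which flags the compound as non-specific, limit read from the data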;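 also: p53-null SaOS-2 cells with luciferase driven by a doxycycline-inducible promoter; compound on cells about two nights before reading with doxycycline added after day one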
# * marks the source's active call; other numbers are inactive results; . = not tested or not shown. Hits are enriched below; roughly 6.3% of the tested compounds scored in any of these assays.
SMILES,Mdm2-MdmX inh,TIM10 inh,tim10-1 inh,tim23-1 inh,MPTP inh,Mdm2 MdmX conf,others
CC(=O)Nc1cccc(NC(=O)CSc2nc(C3CC3)nc3ccccc23)c1,72*,2,-11,-2,2,58*,FLuc counter=44*
CC(/C=N/NC(=O)c1cc(-c2ccc(Cl)cc2)nc2ccccc12)=C\c1ccco1,66*,32,36,8,1,0,
COc1ccccc1NC(=O)N(Cc1ccco1)Cc1cc2cc(C)cc(C)c2[nH]c1=O,53*,-8,-1,18,-2,37,
Cc1nn(-c2ccc([N+](=O)[O-])cc2)c2c1C(c1cccc(Br)c1)N1C(=N2)C(=O)Nc2ccccc21 (centres undefined),60*,15,5,11,1,26,
CCCCNC(=O)C(NC(=O)c1cnc(C)cn1)C(=O)c1ccccc1 (centres undefined),.,.,.,.,0,.,
CSc1cccc(NC(N)=O)c1,18,10,2,2,2,.,
O=C(O)/C=C/c1ccc2ccccc2n1,-8,9,8,11,0,.,
COc1ccc(NC(=O)c2cc(-c3ccccc3)nc3c2c(C)nn3-c2ccccc2)c(OC)c1,54*,12,2,-4,3,9,
COC(=O)/C(=C\Nc1ccc(OC)cc1)NC(=O)c1ccc(Cl)cc1Cl,16,14,21,34,0,.,
CCO[C@@H]1OC(C(=O)NCc2nc3ccccc3[nH]2)=C[C@H](C(C)(C)C)[C@H]1CCCO,54*,-4,-15,1,0,50*,FLuc counter=95*
CC(=O)c1cc2c(cc1NC(=O)c1ccc(Cl)cc1)OCCO2,57*,1,-6,9,1,7,
C[C@H](O)[C@@H]1C(=O)N2CCc3ccc(-c4ccccc4)cc3[C@@H]2C[C@@H]1N(C)C(=O)c1ccco1,.,.,.,.,-1,.,
COc1ccccc1C(=O)N(CCC1CCCN1C)c1nc2ccccc2s1 (centres undefined),82*,-9,13,10,-1,79*,FLuc counter=106*
O=C(NCc1cccc(C(F)(F)F)c1)c1ccc2sc(C3=C[C@@H](O)[C@@H](O)[C@@H](CO)O3)nc2c1,.,.,.,.,0,.,
CCOc1ccc(C(CN2CCOCC2)C(C)=O)cc1OC (centres undefined),.,.,.,.,-2,.,
CC1(C(=O)NS(=O)(=O)c2cccc(C#N)c2)CCN1C(=O)C/C=C/c1ccccc1 (centres undefined),.,.,.,.,-2,.,
COc1ccc(-c2cc(C(F)(F)F)nc(S(C)(=O)=O)n2)cc1,101*,16,6,-41,0,80*,FLuc counter=53*
COCCCNC(=O)c1csc([C@H]2C[C@H](O)[C@@H](CO)O2)n1,.,.,.,.,0,.,
CN(C)CCCN(Cc1cc2cc3c(cc2[nH]c1=O)OCO3)C(=S)Nc1cccc(Cl)c1,59*,15,27,47,-2,29,
CC(C)(C)S(=O)(=O)N1C[C@@H]2CC/C=C\C/C(c3ccccc3)=C\2[C@H]1CCO,.,.,.,.,1,.,
O=c1cc(-c2ccccc2Cl)oc2c([N+](=O)[O-])c(O)cc(O)c12,83*,-6,9,-5,11,76*,FLuc counter=21
O=S(=O)(NCCS(=O)(=O)N1CCN(c2ccc(F)cc2)CC1)c1ccccc1,.,.,.,.,0,.,
NC(=O)c1ccc(NS(=O)(=O)c2ccc(S(=O)(=O)N3CCCC3)cc2)cc1,.,.,.,.,-1,.,
O=C(Nc1nccs1)c1csc([C@H]2C[C@H](O)[C@@H](CO)O2)n1,.,.,.,.,0,.,
Cc1ccccc1CS(=O)(=O)c1cnc2ccccc2n1,55*,-6,0,10,-1,24,
SMILES,Mdm2-MdmX inh,TIM10 inh,tim10-1 inh,tim23-1 inh,MPTP inh,Mdm2 MdmX conf,others
CCc1nc2ccc(C(=O)NCCOc3ccc(OC)cc3)cn2c1N(C=O)Cc1ccc(OC)cc1,.,.,.,.,1,.,
O=C(O)c1cccc(COc2ccc(CO)cc2Cl)c1,90*,-3,4,-9,-2,88*,FLuc counter=5
CCOc1cc(/C=C/C(=O)c2ccc3c(c2)OCCO3)ccc1OCC(=O)N(C)C,55*,21,17,36,1,39,FLuc counter=51*
CCOc1cc(N2CCOCC2)c(OCC)cc1NC(=O)c1cc(-c2ccco2)nc2ccccc12,70*,5,18,14,1,66*,FLuc counter=72*
O=C(Nc1ccccc1[N+](=O)[O-])C1=C(O)CCn2c1nc1ccccc12,71*,-6,2,-13,1,18,
CCNC(=O)C1CCCN(C(=O)c2ccc3c(c2)OCO3)CC1 (centres undefined),.,.,.,.,2,.,
CCc1cc2c(C)ccc(C)c2nc1SCC(=O)Nc1c[nH]c(=O)[nH]c1=O,56*,-11,-7,-19,0,24,
Cc1cc(C)c2cc(CN(CCCN(C)C)C(=S)NCc3ccccc3)c(=O)[nH]c2c1,53*,-8,20,17,1,30,
CSc1ccc(C=NNc2ccc(S(=O)(=O)Nc3ccccc3C(=O)O)cc2[N+](=O)[O-])cc1,2,9,0,6,49,.,
CCn1c2ccccc2c2cc(NC(=O)CNCc3ccccc3OC)ccc21,57*,35,-17,18,1,56*,FLuc counter=81*
COc1ccc(OCCOC(=O)CNC(=O)c2ccc(F)cc2)cc1,.,.,.,.,1,.,
O=C(N/N=C/c1ccc(F)cc1)c1cc(-c2ccccn2)nc2ccccc12,9,-16,-9,-5,-2,.,
CC(C)[C@@H]1CN=C(N)N1C[C@@H]1CCCN1C[C@H](C)N1C[C@@H](Cc2ccccc2)N(CCc2ccc(Cl)c(Cl)c2)C1=N,11,-7,-21,-51,-2,.,
COC(=O)Nc1nnc(-c2ccncc2)s1,25,-10,12,14,-4,.,
CC(C)C(=O)NC(c1ccc(Cl)cc1Cl)c1ccc2cccnc2c1O (centres undefined),84*,-3,-36,45,2,91*,FLuc counter=22
O=C(CSc1nc2c(sc3ccccc32)c(=O)n1CCCN1CCCC1)NCc1ccccc1,54*,-3,8,28,-4,31,
COc1cc(C(C[N+](=O)[O-])c2c(N)n(C)c(=O)n(C)c2=O)ccc1O (centres undefined),5,28,-4,48,0,.,
COc1cccc(/C=N/NC(=O)CN2CC(c3ccccc3)CC2=O)c1O (centres undefined),52*,12,12,12,1,30,
CC(C)COc1cccc(-c2cc(C(=O)N/N=C/c3ccncc3)c3ccccc3n2)c1,81*,27,26,30,3,84*,FLuc counter=47*
